Assay results as given in PubChem BioAssay AID1159580 (chemical genetic matrix, 2015).
Screen size: about 5,500 compounds; about 2,000 (36%) were called active. Inconclusive results (about 18%) are left out. No stated cut-off is given here; in the data, active means normalized growth mostly below about 0.91 (no sharp cut-off); inconclusive means no clear call, values can overlap the other calls; inactive means mostly above about 0.92. Some of the results follow. Where a SMILES comes first, the peptide text is derived from it. [ ]: non-standard residue; d: D form. Orn = NCCC[CH](N)C(=O)O

Test: chemical genetic growth profiling, strain panel (AID 1159580);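 further: tested at 20 µM; growth read once vehicle control cultures reached saturation at 30 °C; 1 = growth at the plate median or of vehicle wells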
Conditions: S. cerevisiae deletion strains, growth OD

Measured: normalized growth

CC(C)[C@@H]1NC(=O)[C@H](CCCCN)NC(=O)[C@@H](Cc2c[nH]c3ccccc23)NC(=O)[C@H](Cc2ccc(O)cc2)NC(=O)[C@H](C)N(C)C(=O)[C@H](Cc2ccccc2)NC1=O
active: locus YMR307W, strain GAS1, stronger effect = lower value 0.879
inactive: locus YAL040C, strain CLN3, stronger effect = lower value 0.981 | locus YCL061C, strain MRC1 (second series), stronger effect = lower value 0.988 | locus YDR363W, strain ESC2, stronger effect = lower value 0.995 | locus YER002W, strain NOP16, stronger effect = lower value 1.01 | locus YMR263W, strain SAP30, stronger effect = lower value 0.994 | locus YNL175C, strain NOP13, stronger effect = lower value 0.988 | locus YNL197C, strain WHI3, stronger effect = lower value 0.988 | locus YNL224C, strain SQS1, stronger effect = lower value 1 | locus YNL322C, strain KRE1, stronger effect = lower value 0.984 | locus YOR083W, strain WHI5 (second series), stronger effect = lower value 0.989

CC(C)CC1NC(=O)C(CCCN)NC(=O)C(C(C)C)NC(=O)C(Cc2ccc(O)cc2)NC(=O)C(CCC(=O)O)NC(=O)C(CC(=O)O)NC(=O)C(Cc2ccccc2)NC(=O)C(Cc2ccccc2)NC(=O)C2CCCN2C(=O)C(Cc2ccccc2)NC1=O (configuration not stated) (cyclo(DEYV[Orn]LFPFF); configuration not given here)
inactive: locus YOL012C, strain htz1 0.202
